From PubChem BioAssay (EPA / NIEHS)
Inconclusive results are not listed. Calls of active or inactive are those of the source. The calls were made as follows, unless noted: active = hit-call score of the fitted dose curve at least 0.9, where 1 is the maximum; inactive = score below 0.9.

Columns and labels:
[1] = CCTE_Shafer_MEA_dev_firing_rate_mean: CCTE's Neural Network Formation Assay for Mean Firing Rate, Shafer Lab (AID 2284031);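 also: curve fitted for loss of firing so AC50 reflects decreased mean firing rate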
Summary of the method: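 Steps: seed rat cortical cells (1.5 x 10^5/well) with laminin on PEI-coated MEA; dose day 0; record DIV 5/7/9/12, full media and compound exchange after DIV 5 and 9 recordings; compute well-mean firing rate AUC.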

[2] = CCTE_Shafer_MEA_dev_per_burst_spike_percent: CCTE's Neural Network Formation Assay for Percent of Spikes in a Burst, Shafer Lab (AID 2284032);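 also: fitted as a decrease in burst spike percentage below DMSO baseline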
Summary of the method: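 Value is trapezoidal AUC over recordings on days 5, 7, 9 and 12 of the well-mean fraction of spikes falling in single-electrode bursts; rat cortical cultures exposed continuously from plating, treatment renewed DIV 5 and 9, fitted downward against DMSO.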

[3] = CCTE_Shafer_MEA_dev_active_electrodes_number: CCTE's Neural Network Formation Assay for Number of Active Electrodes, Shafer Lab (AID 2284040; active = hit-call score of the fitted dose curve at least 0.9, where 1 is the maximum;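 also: potency for loss of active electrodes versus DMSO so lower counts are hits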)
Summary of the method: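 Counts electrodes per well firing at least 5 spikes/min, recorded on days 5, 7, 9 and 12 in rat cortical cultures dosed continuously from plating (treatment refreshed DIV 5, 9). Value is the area under the curve over recordings, fitted downward relative to DMSO.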

[4] = CCTE_Shafer_MEA_dev_bursting_electrodes_number: CCTE's Neural Network Formation Assay for Number of Bursting Electrodes, Shafer Lab (AID 2284043; active = hit-call score of the fitted dose curve at least 0.9, where 1 is the maximum;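 also: potency is for loss of bursting electrodes relative to DMSO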)
Summary of the method: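 Counted: electrodes with burst rate ≥1 per 2 min in each well. Cells: primary rat cortex, 1.5 x 10^5/well, on 16-electrode MEA wells. Exposure: DIV 0–12, compound renewed DIV 5 and 9. Recording days 5, 7, 9, 12; AUC vs DMSO baseline.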

[5] = CCTE_Shafer_MEA_dev_per_burst_interspike_interval: CCTE's Neural Network Formation Assay for Burst Interspike Interval, Shafer Lab (AID 2284044);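 also: potency for a decrease of within-burst interspike interval below DMSO level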
Summary of the method: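 Neurons from rat cortex plated onto PEI-coated MEA wells with laminin […] at 1.5 x 10^5 cells/well, then treated from day 0. Media and compound fully replaced on DIV 5 and 9. Extracellular spontaneous firing recorded four times; interspike interval per burst summarised as AUC.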

[6] = CCTE_Shafer_MEA_dev_burst_duration_mean: CCTE's Neural Network Formation Assay for Mean Burst Duration, Shafer Lab (AID 2284045)
Summary of the method: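 Network-formation assay in primary rat cortical neurons; treatment spans twelve days of development. Mean burst duration per well is integrated by trapezoidal AUC and fitted in the loss-of-signal direction against DMSO baseline.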

[7] = CCTE_Shafer_MEA_dev_interburst_interval_mean: CCTE's Neural Network Formation Assay for Mean Interburst Interval, Shafer Lab (AID 2284046);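 also: well-mean interburst interval of bursting electrodes as AUC over four recording days; curve fitted for decrease in interburst interval relative to DMSO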
Summary of the method: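 Rat cortical neurons, 1.5 x 10^5 cells/well, 48-well MEA; compound from day 0 through DIV 12, media and treatment renewed DIV 5/9. Recordings DIV 5, 7, 9, 12; well-mean interburst interval → trapezoidal AUC, loss direction vs DMSO.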

[8] = CCTE_Shafer_MEA_dev_network_spike_number: CCTE's Neural Network Formation Assay for Number of Network Spikes, Shafer Lab (AID 2284048);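 also: synchronized bursts across electrodes counted on days 5 7 9 12 and integrated as AUC; fit as a loss of signal meaning fewer network spikes than DMSO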
Summary of the method: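 Extracellular recordings from 16-electrode wells track network formation in rat cortical cultures under continuous treatment from plating. The endpoint is network spike number, expressed as AUC across DIV 5–12 relative to DMSO vehicle.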

[9] = CCTE_Shafer_MEA_dev_network_spike_peak: CCTE's Neural Network Formation Assay for Mean Number of Electrodes in Network Spike, Shafer Lab (AID 2284049);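 also: fitted for loss of signal meaning fewer electrodes in network spikes than DMSO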
Summary of the method: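 Continuous 12-day exposure of rat cortical cultures, starting at plating, on MEA plates. Endpoint: electrodes participating in network-spike peaks, AUC across DIV 5–12, DMSO as negative control.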

[10] = CCTE_Shafer_MEA_dev_spike_duration_mean: CCTE's Neural Network Formation Assay for Mean Spike Duration, Shafer Lab (AID 2284051);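 also: mean network spike duration pooled as area under curve over DIV 5 to 12 recordings; potency for a decrease in mean network spike duration versus DMSO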
Summary of the method: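 Rat cortical primary cultures, 48-well MEA (16 electrodes/well); compound from plating, renewed DIV 5, 9. Network spike duration (AxIS adaptive detector) recorded DIV 5/7/9/12, combined as trapezoidal AUC; loss direction vs DMSO.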

[11] = CCTE_Shafer_MEA_dev_per_network_spike_spike_number_mean: CCTE's Neural Network Formation Assay for Mean Number of Spikes in a Network Spike, Shafer Lab (AID 2284053)
Summary of the method: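 Rat cortical primary cultures on 48-well MEA; compound from day 0, re-dosed with full media change DIV 5, 9. Recorded DIV 5, 7, 9, 12; spikes in 0.05 s window at network-spike peak ÷ total network spikes; AUC; loss vs DMSO.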

[12] = CCTE_Shafer_MEA_dev_per_network_spike_spike_percent: CCTE's Neural Network Formation Assay for Percent of Spikes in a Network Spike, Shafer Lab (AID 2284054)
Summary of the method: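 Developing networks of rat cortical neurons are dosed at day 0 and recorded extracellularly four times up to day 12. The endpoint is the area under the curve of percent spikes in network spikes, fitted in the negative direction relative to DMSO.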

[13] = CCTE_Shafer_MEA_dev_LDH: CCTE's Lactate Dehydrogenase Assay for Cytotoxicity in the Neural Network Formation Assay, Shafer Lab (AID 2284068; active = hit-call score of the fitted dose curve at least 0.9, where 1 is the maximum;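 also: exposure for twelve days from plating with re-dosing on DIV 5 and 9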)
Summary of the method: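 Rat cortical primary neurons, MEA culture; dosing day 0–12, full medium plus compound exchange DIV 5, 9. Read-out: LDH enzyme activity, spectrophotometric. DMSO = negative control/baseline; signal loss → cytotoxicity.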

[14] = CCTE_Shafer_MEA_dev_AB: CCTE's Alamar Blue Assay for Cytotoxicity in the Neural Network Formation Assay, Shafer Lab (AID 2284083; active = hit-call score of the fitted dose curve at least 0.9, where 1 is the maximum;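 also: resazurin reduction fluorescence as viability of cultured neurons; twelve days of exposure from plating with re-dosing on DIV 5 and 9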)
Summary of the method: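 Rat cortical primary cultures, 1.5 x 10^5 cells/well on MEA; continuous compound exposure over 12 days of network development, re-dosed with full medium change DIV 5 and 9. Alamar Blue fluorescence; loss of signal = cytotoxicity vs DMSO baseline.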

[15] = CCTE_Shafer_MEA_dev_mutual_information_norm: CCTE's Neural Network Formation Assay for Mutual Information Normalization, Shafer Lab (AID 2284091);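 also: mutual information between electrodes summarised as area under curve across four recording days; potency is for a decrease in mutual information relative to DMSO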
Summary of the method: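 Exposure of primary rat cortical neurons began at plating and ran to DIV 12, with full media and treatment renewal after DIV 5 and 9 recordings. Mutual information AUC (DIV 5–12) was analysed for loss versus DMSO.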

[16] = CCTE_Shafer_MEA_dev_correlation_coefficient_mean: CCTE's Neural Network Formation Assay for Mean Correlation Coefficient, Shafer Lab (AID 2284093);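 also: well mean pairwise spike train correlation integrated as AUC over recording days 5 to 12; potency fitted for loss of correlation relative to DMSO vehicle wells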
Summary of the method: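 Rat cortical cultures, 1.5 x 10^5 cells/well, dosed from day 0 for 12 days. Spontaneous spikes recorded DIV 5/7/9/12; electrode-pair correlation coefficients averaged, AUC taken. Fit in loss direction vs DMSO.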

[17] = UKN2_HCS_IMR90_neural_migration: University of Konstanz (UKN) Leist Lab Neural Crest Cell Migration Assay in human induced IMR90 Pluripotent Stem Cells (UKN2) (AID 2284204); settings: actives raise or lower the signal
Summary of the method: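 Using a 96-well stopper format with PLO/laminin/fibronectin coating, neural crest cells from iPSC migrate in cytokine-supplemented N2-S medium; after 24 h, chemicals are applied for a further 24 h, then cells are imaged after dye staining.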

[18] = IUF_NPC1b_proliferation_BrdU_72hr: Leibniz Research Institute for Environmental Medicine (IUF) 72-hour Neural Progenitor Cell Bromodeoxyuridine (BrdU) Proliferation Assay (NPC1b) (AID 2284207)
Summary of the method: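 Neural progenitor spheres of human fetal origin are treated for three days; BrdU added for the last 16 h is quantified by luminescence ELISA, with DMSO as baseline and EGF/FGF omission as positive control.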

[19] = IUF_NPC1a_proliferation_area_72hr: Leibniz Research Institute for Environmental Medicine (IUF) 72-hour Neural Progenitor Cell Proliferation Area Assay (NPC1a) (AID 2284208)
Summary of the method: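 Spheres of 0.3 mm are plated singly in growth-factor medium and exposed from day 0. After three days at 37C and 5% CO2, sphere area is measured by phase contrast imaging, with activity referenced to DMSO.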

[20] = IUF_NPC1_viability_72hr: Viability Assessment at 72 hours in the Leibniz Research Institute for Environmental Medicine (IUF) Neural Progenitor Cell Proliferation Assay (NPC1) (AID 2284209)
Summary of the method: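 Spheres of primary human neural progenitors were plated singly in proliferation medium and treated for 72 h. Mitochondrial reduction of resazurin was then measured by fluorescence and analysed against DMSO controls.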

[21] = CCTE_Mundy_HCI_Cortical_Synap_Neur_Matur_NeuriteSpotCountPerNeuriteLength: CCTE's Synaptogenesis and Neurite Maturation Assay in rat cortical cells for Neurite Spot Count per Neurite Length, Mundy Lab (AID 2284210)
Summary of the method: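 Neurite-associated synapse density (synaptophysin puncta per unit neurite length) is measured by fluorescence high-content imaging in rat cortical cultures treated from DIV 7 and fixed at DIV 12, with DMSO as negative control.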

[22] = CCTE_Mundy_HCI_Cortical_Synap_Neur_Matur_BPCount: CCTE's Synaptogenesis and Neurite Maturation Assay in rat cortical cells for Branch Point Count, Mundy Lab (AID 2284211)
Summary of the method: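 HCI read-out of branch points from MAP2/synaptophysin/Hoechst immunofluorescence; rat cortical cultures, AraC DIV 5, dosing DIV 7, fixed DIV 12; fit in positive direction vs DMSO baseline.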

[23] = CCTE_Mundy_HCI_Cortical_NOG_NeuriteCount: CCTE's Neurite Outgrowth Assay in rat cortical cells for Neurite Count, Mundy Lab (AID 2284212);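 also: cells fixed about two days after chemical exposure began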
Summary of the method: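 Rat cortical primary cells; compound added 2 h post-plating, 1/10 dilution of working solution. Anti-betaIII-tubulin/AF488 ICC; ArrayScan neurite count vs DMSO.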

[24] = CCTE_Mundy_HCI_Cortical_NOG_NeuriteLength: CCTE's Neurite Outgrowth Assay in rat cortical cells for Neurite Length, Mundy Lab (AID 2284213);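 also: neurites imaged about 48 to 50 h after chemical exposure began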
Summary of the method: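 First, rat primary cortical cells were plated and, 2 h later, given test chemical as a 1/10 dilution. Finally, βIII-tubulin immunostaining enabled automated imaging of neurite length.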

[25] = CCTE_Mundy_HCI_Cortical_Synap_Neur_Matur_NeuriteLength: CCTE's Synaptogenesis and Neurite Maturation Assay in rat cortical cells for Neurite Length, Mundy Lab (AID 2284214)
Summary of the method: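 Cultures of rat primary cortical cells received chemical at DIV 7 and were fixed at DIV 12, after glial arrest with AraC at DIV 5. Neurite length was measured by automated imaging of MAP2 immunofluorescence.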

Measured: AC50

BrC1CC(Br)CC(Br)CC(Br)CC(Br)CC(Br)C1 (stereo not given)
active: [1] 8.92 µM | [2] 4.4 µM | [3] 6.75 µM | [4] 5.42 µM | [5] 8.48 µM | [7] 4.31 µM | [8] 8.72 µM | [9] 7.04 µM | [10] 3.57 µM | [11] 4.17 µM | [12] 6.85 µM | [13] 10.6 µM | [14] 12.6 µM | [15] 2.73 µM | [16] 2.92 µM | [17] 5.5 µM | [18] 8.81 µM | [21] 3.49 µM | [22] 3.17 µM | [23] 8.41 µM | [24] 8.28 µM | [25] 4.04 µM
inactive: [6] | [19] | [20]
